PubChem BioAssay (NCI)
The panel holds about 79,000 compounds, 15% with a hit somewhere; the sample as a whole holds those more often. The source made the active and inactive calls. No stated cut-off is given here; in the data, active means growth inhibition above about 70%; inactive means the rest.

How the values were obtained:
[1] = NCI Yeast Anticancer Drug Screen. Data for the rad50 strain (AID 155);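 further: 0% = growth of vehicle-only cultures of the same strain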; settings: S. cerevisiae rad50 strain growth inhibition; at 50.0 µM; hits give high values
Summary of the method: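 Yeast carrying a defined DNA repair defect were exposed to test compounds, and growth was compared with vehicle-treated controls to give percent inhibition.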

[2] = NCI Yeast Anticancer Drug Screen. Data for the mec2-1 strain (AID 157); settings: S. cerevisiae mec2-1 strain, at 50.0 µM, hits give high values
Summary of the method: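 Test agents were screened against the mec2-1 yeast strain, with defined DNA repair or cell cycle alteration. Growth was scored as inhibition against vehicle-only controls.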

[3] = NCI Yeast Anticancer Drug Screen. Data for the sgs1 mgt1 strain (AID 161);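 further: 0% = growth of cultures given vehicle only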; settings: S. cerevisiae sgs1 mgt1 strain, at 50.0 µM, hits give high values
Summary of the method: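 Genetically altered yeast, compound exposure, growth inhibition relative to vehicle.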

[4] = NCI Yeast Anticancer Drug Screen. Data for the cln2 rad14 strain (AID 165);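 further: 0% = growth equal to vehicle treated cultures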; settings: S. cerevisiae cln2 rad14 strain, at 50.0 µM, hits give high values
Summary of the method: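 Growth of compound-exposed yeast (cln2 rad14 genotype) measured and expressed as inhibition relative to vehicle.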

[5] = NCI Yeast Anticancer Drug Screen. Data for the bub3 strain (AID 167); settings: S. cerevisiae bub3 mutant strain, at 50.0 µM, hits give high values
Summary of the method: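 Compounds were applied to a genetically altered yeast strain carrying a cell-cycle control defect. Growth inhibition was scored against vehicle-treated controls.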

[6] = NCI Yeast Anticancer Drug Screen. Data for the mlh1 rad18 strain (AID 175); settings: S. cerevisiae mlh1 rad18 strain growth inhibition; at 50.0 µM; hits give high values
Summary of the method: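 In this whole-cell yeast screen, a strain with altered DNA damage repair is challenged with compound, and its growth is measured against matched vehicle-treated controls.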

Measured: growth inhibition

CCCC(C)OS(=O)(=O)c1ccc(C)cc1 (stereo not drawn)
inactive: [1] 13% | [2] -6.55% | [3] 0.75% | [4] -36.5% | [5] 8.85% | [6] 5.05%

O=C1CS(=O)(=O)CN1c1ccc(Cl)c(Cl)c1
inactive: [1] -17.4% | [2] -3.35% | [3] -7.65% | [4] 6% | [5] 7% | [6] 3.6%

CCC1(C)N=C(N)Nc2nc3ccccc3n21 (stereo not drawn)
inactive: [1] -9.95% | [2] 0.35% | [3] -7.65% | [4] -28.6% | [5] 0.4% | [6] -18.2%

Cc1cccc(C(=O)OC2CCCCC2)c1
inactive: [1] 1.85% | [2] 1.2% | [3] -3.1% | [4] -30.4% | [5] 23.9% | [6] 0.5%

NC(=S)n1nc(-c2ccccc2)c(N=Nc2cccc([N+](=O)[O-])c2)c1-c1ccccc1
inactive: [1] 32.9% | [2] 7.5% | [3] 31.1% | [4] 19.6% | [5] 0.1% | [6] 10.8%

CC(=O)c1cc2ccccc2n(O)c1=N
inactive: [1] -32.9% | [2] -10.8% | [3] -24% | [4] 17.1% | [5] -15.2% | [6] -17.3%

COC(=O)C(C)n1c(C)csc1=S (stereo not drawn)
inactive: [1] -0.15% | [2] 4.85% | [3] -1.05% | [4] -26.4% | [5] 16.6% | [6] -0.55%

CCCCSc1nc2ccc(N=Cc3ccccc3O)cc2s1
inactive: [1] -19.6% | [2] -11.2% | [3] -4.45% | [4] -17.7% | [5] -5.75% | [6] -22.4%

Nc1nc2c(c(-c3ccccc3)n1)CN(CCCC(=O)O)C2=O
inactive: [1] 5.75% | [2] 14.8% | [3] 3.7% | [4] -3% | [5] 11.9% | [6] -0.45%

CCOC(=O)c1nc2ccccc2nc1Nc1ccc(F)cc1
inactive: [1] -2.35% | [2] -7.5% | [3] 1.75% | [4] 1.05% | [5] -21.1% | [6] -38%

Nc1nc(=O)[nH]c2n[nH]nc12
inactive: [1] -18.2% | [2] -7.15% | [3] 6.7% | [4] -3.15% | [5] -2.35% | [6] 0.2%

Cn1ccccc1=O
inactive: [1] 36.8% | [2] -26.7% | [3] -8.55% | [4] -56.5% | [5] 3.4% | [6] 27.2%

COc1ccc(N2C(=O)CCC2=S)cc1
inactive: [1] -5.35% | [2] 8.55% | [3] 6.8% | [4] -4.5% | [5] -7.9% | [6] 15.5%

C=CCOC(=O)CCC(C#N)(C#N)CCC(=O)OCC=C
inactive: [1] -9.55% | [2] -7.1% | [3] -0.4% | [4] -25.8% | [5] 50.5% | [6] 15.3%

O=C(Cl)CN1C(=O)c2ccccc2C1=O
inactive: [1] -12.1% | [2] -24% | [3] -14.5% | [4] -14.3% | [5] -12.3% | [6] -0.25%

O=C1CCCC2=C1CC1=C(CCCC1=O)N2c1cccc2ccccc12
inactive: [1] 7.7% | [2] -16% | [3] 12.7% | [4] 9.85% | [5] 21.8% | [6] 28.1%

N#CC1CCCC(CBr)C1 (stereo not drawn)
inactive: [1] -24.9% | [2] -43% | [3] -20.5% | [4] -23.7% | [5] -9.05% | [6] -26.7%

C/C(Cc1cccc2ccccc12)=N/NC(N)=O
inactive: [1] 2.35% | [2] -27.8% | [3] -19.1% | [4] -8% | [5] -12.1% | [6] -8.45%

COc1cc(N=Nc2ccccc2)cc(/C=N\NC(=S)Nc2cccc(C)c2)c1O
inactive: [1] 35.2% | [2] 19.9% | [3] 29.8% | [4] 24.9% | [5] -8.15% | [6] 39.7%

Cc1cc(O)c(C(c2ccc(C#N)cc2)c2c(O)cc(C)[nH]c2=O)c(=O)[nH]1
inactive: [1] -1.05% | [2] -31.9% | [3] 1.95% | [4] -6.2% | [5] 4.6% | [6] -6.35%

CC(=O)NS(=O)(=O)c1ccc(NC(=O)CCC(=O)O)cc1
inactive: [1] -8.95% | [2] -20.4% | [3] 2.4% | [4] 7.2% | [5] 9.1% | [6] 4%

C/C(=C1/N=C(c2cc([N+](=O)[O-])ccc2Cl)N(c2ccc(Br)cc2)C1=O)c1cc2ccccc2oc1=O
inactive: [1] 35.3% | [2] 17.7% | [3] 15.7% | [4] 14.1% | [5] 9.35% | [6] 19.8%

NCCCCC(C(=O)NCC(=O)O)N(C(=O)OCc1ccccc1)C(=O)OCc1ccccc1 (stereo not drawn)
inactive: [1] -2% | [2] -4.6% | [3] -0.55% | [4] -33.1% | [5] -2.2% | [6] -2.05%

O=C(Sc1c(-c2ccccc2)c(=O)n(-c2ccccc2)c(=S)n1-c1ccccc1)c1ccc(Cl)cc1
inactive: [1] 2.75% | [2] 3.9% | [3] 16.1% | [4] -4.35% | [5] 5.4% | [6] 12.8%

COc1ccc2c3c(ccc2c1)C1C(=O)OC(=O)C1CC3 (stereo not drawn)
inactive: [1] -2.6% | [2] 8.6% | [3] 6.5% | [4] -36.6% | [5] -5.95% | [6] 11.2%

CC(C)NC(=O)OCc1c(COC(=O)NC(C)C)c(Sc2ccccc2)n2c1CCC2
inactive: [1] 6.6% | [2] -17.1% | [3] 1.85% | [4] -27.6% | [5] 9.1% | [6] 16.2%

CC(=O)c1ccc(C)c([N+](=O)[O-])c1
inactive: [1] -13.2% | [2] -5.65% | [3] -11.6% | [4] -48.1% | [5] -7.15% | [6] -0.6%

CCOC(=O)C(CCC(c1ccc(OC)cc1)c1ccc(OC)cc1)C(=O)OCC
inactive: [1] 29.7% | [2] -8.15% | [3] 10.2% | [4] 2.05% | [5] 27.6% | [6] -18.2%

C[N+](C)(C)/C=C/c1ccccc1
inactive: [1] 30.8% | [2] -8.2% | [3] 21% | [4] -11.3% | [5] 0.2% | [6] 38.9%

COc1ccccc1NC(=O)CC(C)=O
inactive: [1] 7% | [2] -5.9% | [3] 7.8% | [4] -11.6% | [5] -15.8% | [6] -8.5%

Cc1sc2nc(N(C)C)oc(=O)c2c1C
inactive: [1] 28.8% | [2] 51% | [3] 33.6% | [4] 1.5% | [5] 64.4% | [6] 50.5%

COC1=C(O)C(=O)N(C)C(=O)C1
inactive: [1] 20.4% | [2] 9.35% | [3] 29.2% | [4] 0.75% | [5] -14.7% | [6] 10.8%

CCOc1ccc2ccccc2c1
inactive: [1] -28.2% | [2] 0.7% | [3] 1.25% | [4] -49.5% | [5] -3.15% | [6] -19.7%

CC(=O)Nc1ccc(N)cc1N
inactive: [1] -1.3% | [2] -37.8% | [3] -17.9% | [4] 29.7% | [5] -6.35% | [6] 13.8%

COc1cc2c(c([N+](=O)[O-])c1)NC(=O)CS2
inactive: [1] -81.2% | [2] -60.5% | [3] -17.2% | [4] -4.5% | [5] 0.95% | [6] -28.1%

CCOC(=O)/C=C(/OCC)c1cccc(Cl)c1
inactive: [1] 9.4% | [2] -5.95% | [3] 13.8% | [4] 16.3% | [5] 39.4% | [6] -1.85%

CCCCCCCCCCCC(=O)OC(C)CO (stereo not drawn)
inactive: [1] -3.9% | [2] -10.9% | [3] -3.7% | [4] -32.9% | [5] -1.45% | [6] 17.1%

CC1(C)OCC(C2CCC3(C)C4=CCC5C(C)(C)C(O)CCC5(C)C4CCC23C)CC(O)C1O (stereo not drawn)
inactive: [1] 59.6% | [2] 57% | [5] 64.8% | [6] 31.9%
active: [3] 72.3% | [4] 76.5%
